Here are results for one molecule from ChEMBL document CHEMBL1961873, “Compounds: GSK PKIS; Assays: Nanosyn kinase panel” (2012).

Broadly, the inhibition is the drop in the measured response relative to a control, in per cent.

Test [1] has as its target T1, Inhibitor of nuclear factor kappa-B kinase subunit epsilon (Homo sapiens) (UniProt Q14164).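 Further: reported values are averaged percent inhibition figures against human IKKε.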
T1 sequence (whole entry): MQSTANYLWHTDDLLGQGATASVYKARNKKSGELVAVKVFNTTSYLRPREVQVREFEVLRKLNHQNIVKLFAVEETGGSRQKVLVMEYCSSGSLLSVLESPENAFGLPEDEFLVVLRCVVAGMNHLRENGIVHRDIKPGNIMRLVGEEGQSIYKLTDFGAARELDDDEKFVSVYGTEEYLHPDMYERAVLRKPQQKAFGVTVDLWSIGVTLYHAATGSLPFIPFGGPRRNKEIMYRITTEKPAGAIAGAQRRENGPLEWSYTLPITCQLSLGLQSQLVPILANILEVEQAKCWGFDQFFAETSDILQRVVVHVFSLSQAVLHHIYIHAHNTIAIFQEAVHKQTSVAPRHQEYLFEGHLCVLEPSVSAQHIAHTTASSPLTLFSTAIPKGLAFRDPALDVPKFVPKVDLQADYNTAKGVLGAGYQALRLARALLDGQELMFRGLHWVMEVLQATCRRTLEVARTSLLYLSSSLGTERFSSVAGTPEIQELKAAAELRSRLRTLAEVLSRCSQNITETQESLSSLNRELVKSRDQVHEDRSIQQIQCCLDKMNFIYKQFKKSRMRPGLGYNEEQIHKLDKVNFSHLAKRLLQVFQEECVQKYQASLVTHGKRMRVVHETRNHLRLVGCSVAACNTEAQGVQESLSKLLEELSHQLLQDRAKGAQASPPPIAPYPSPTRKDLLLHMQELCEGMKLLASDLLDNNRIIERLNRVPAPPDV
Conditions: at 1 µM.

Test [2] concerns the target T2, Serine/threonine-protein kinase Nek1 (Homo sapiens) (UniProt Q96PY6).
T2 sequence (whole entry): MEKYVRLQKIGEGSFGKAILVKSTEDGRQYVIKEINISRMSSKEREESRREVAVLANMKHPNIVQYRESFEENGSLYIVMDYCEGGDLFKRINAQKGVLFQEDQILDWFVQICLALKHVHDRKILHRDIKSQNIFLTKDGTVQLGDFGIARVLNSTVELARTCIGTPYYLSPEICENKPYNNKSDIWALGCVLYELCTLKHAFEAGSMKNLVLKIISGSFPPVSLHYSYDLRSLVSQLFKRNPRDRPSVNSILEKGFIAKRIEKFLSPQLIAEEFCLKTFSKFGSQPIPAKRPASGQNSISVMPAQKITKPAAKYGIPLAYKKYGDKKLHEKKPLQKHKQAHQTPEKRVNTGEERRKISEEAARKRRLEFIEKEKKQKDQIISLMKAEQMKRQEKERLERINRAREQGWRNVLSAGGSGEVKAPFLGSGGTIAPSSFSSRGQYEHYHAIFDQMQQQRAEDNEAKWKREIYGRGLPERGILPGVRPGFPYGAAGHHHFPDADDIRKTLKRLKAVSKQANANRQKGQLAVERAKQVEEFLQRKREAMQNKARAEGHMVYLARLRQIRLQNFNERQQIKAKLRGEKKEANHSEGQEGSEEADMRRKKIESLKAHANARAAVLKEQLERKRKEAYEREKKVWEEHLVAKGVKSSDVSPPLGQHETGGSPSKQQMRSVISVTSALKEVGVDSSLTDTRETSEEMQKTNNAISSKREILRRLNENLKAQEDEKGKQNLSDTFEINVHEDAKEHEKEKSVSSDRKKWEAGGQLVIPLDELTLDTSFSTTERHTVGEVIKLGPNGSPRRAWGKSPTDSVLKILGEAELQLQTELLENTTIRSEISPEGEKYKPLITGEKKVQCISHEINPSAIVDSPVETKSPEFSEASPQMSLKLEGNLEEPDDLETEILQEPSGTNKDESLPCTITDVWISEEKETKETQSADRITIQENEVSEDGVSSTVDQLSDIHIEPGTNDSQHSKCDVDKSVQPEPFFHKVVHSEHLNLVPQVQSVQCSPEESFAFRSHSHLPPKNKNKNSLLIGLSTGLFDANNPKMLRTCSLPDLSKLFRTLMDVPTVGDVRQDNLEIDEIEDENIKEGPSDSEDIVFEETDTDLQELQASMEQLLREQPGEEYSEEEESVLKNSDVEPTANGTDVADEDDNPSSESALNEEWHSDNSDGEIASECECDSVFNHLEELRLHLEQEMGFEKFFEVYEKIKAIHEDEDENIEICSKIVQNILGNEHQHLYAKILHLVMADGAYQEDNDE
Conditions: at 0.1 µM.

The target of test [3] is T2, Serine/threonine-protein kinase Nek1 (Homo sapiens). The following applies: at 1 µM.
Test [4] concerns the target T3, Serine/threonine-protein kinase Nek2 (Homo sapiens) (UniProt P51955).
T3 sequence (whole entry): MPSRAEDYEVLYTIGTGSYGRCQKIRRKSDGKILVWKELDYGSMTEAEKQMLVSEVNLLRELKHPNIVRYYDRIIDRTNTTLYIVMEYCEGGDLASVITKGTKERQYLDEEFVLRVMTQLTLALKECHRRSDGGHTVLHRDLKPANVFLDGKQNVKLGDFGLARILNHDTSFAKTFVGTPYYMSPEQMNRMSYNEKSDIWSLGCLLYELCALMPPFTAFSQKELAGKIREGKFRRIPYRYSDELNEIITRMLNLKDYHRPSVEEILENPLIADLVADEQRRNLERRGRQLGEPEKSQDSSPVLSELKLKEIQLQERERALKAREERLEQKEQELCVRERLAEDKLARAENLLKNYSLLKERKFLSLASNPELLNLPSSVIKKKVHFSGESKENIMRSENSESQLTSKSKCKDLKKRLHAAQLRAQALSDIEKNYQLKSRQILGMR
Conditions: at 0.1 µM.

The target in test [5] is T3, Serine/threonine-protein kinase Nek2 (Homo sapiens). The following applies: at 1 µM.
In test [6] the target is Serine/threonine-protein kinase Nek6 (Homo sapiens) (UniProt Q9HC98). Conditions: at 0.1 µM.
Sequence of Serine/threonine-protein kinase Nek6 (Homo sapiens) (Q9HC98 whole entry): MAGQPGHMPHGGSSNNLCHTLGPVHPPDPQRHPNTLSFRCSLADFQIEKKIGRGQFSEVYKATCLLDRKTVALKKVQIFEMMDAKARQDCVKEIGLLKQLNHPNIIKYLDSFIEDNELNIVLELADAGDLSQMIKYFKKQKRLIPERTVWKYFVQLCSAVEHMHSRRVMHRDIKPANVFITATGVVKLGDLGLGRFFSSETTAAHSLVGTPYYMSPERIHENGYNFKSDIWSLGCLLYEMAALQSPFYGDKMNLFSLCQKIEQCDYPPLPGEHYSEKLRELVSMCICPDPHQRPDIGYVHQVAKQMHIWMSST
Test [7] has the same target. The following applies: at 1 µM.
Test [8] has as its target Serine/threonine-protein kinase Nek7 (Homo sapiens) (UniProt Q8TDX7). Conditions: at 0.1 µM.
For test [9] the target is unchanged. Conditions: at 1 µM.
For test [10], the target named is T4, Serine/threonine-protein kinase Nek9 (Homo sapiens) (UniProt Q8TD19).
T4 sequence (whole entry): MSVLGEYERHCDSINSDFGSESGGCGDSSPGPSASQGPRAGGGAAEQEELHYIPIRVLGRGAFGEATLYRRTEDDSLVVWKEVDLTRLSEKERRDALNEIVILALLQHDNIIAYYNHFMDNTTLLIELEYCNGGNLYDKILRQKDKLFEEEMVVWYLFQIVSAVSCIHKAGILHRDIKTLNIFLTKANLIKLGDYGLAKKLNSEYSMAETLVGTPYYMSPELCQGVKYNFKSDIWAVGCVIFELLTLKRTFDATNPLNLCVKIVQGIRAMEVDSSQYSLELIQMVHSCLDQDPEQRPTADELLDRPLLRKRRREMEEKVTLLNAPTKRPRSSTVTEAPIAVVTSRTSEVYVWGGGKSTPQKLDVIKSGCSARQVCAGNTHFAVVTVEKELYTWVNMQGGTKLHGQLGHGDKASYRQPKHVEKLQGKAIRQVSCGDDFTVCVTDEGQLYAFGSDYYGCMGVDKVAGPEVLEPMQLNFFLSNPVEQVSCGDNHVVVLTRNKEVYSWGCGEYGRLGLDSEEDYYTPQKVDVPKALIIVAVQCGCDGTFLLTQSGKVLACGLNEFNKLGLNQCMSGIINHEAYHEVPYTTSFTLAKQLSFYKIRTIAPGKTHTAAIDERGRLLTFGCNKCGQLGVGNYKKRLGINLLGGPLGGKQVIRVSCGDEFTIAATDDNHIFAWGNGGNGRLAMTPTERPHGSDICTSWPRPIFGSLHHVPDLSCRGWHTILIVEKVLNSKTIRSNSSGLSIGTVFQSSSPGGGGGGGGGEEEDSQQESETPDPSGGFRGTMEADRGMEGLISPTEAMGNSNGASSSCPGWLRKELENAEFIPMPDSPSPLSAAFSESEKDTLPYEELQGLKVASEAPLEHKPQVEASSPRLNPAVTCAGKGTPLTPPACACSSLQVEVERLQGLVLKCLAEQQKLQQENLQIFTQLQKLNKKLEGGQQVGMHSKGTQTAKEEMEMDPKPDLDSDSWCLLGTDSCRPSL
The following applies: at 0.1 µM.

The target in test [11] is T4, Serine/threonine-protein kinase Nek9 (Homo sapiens). Conditions: at 1 µM.
Test [12] addresses Serine/threonine-protein kinase PLK1 (Homo sapiens) (UniProt P53350). Conditions: at 0.1 µM.
Test [13] shares this target. The following applies: at 1 µM.
Test [14] deals with T5, Dual specificity protein kinase TTK (Homo sapiens) (UniProt P33981).
T5 sequence (whole entry): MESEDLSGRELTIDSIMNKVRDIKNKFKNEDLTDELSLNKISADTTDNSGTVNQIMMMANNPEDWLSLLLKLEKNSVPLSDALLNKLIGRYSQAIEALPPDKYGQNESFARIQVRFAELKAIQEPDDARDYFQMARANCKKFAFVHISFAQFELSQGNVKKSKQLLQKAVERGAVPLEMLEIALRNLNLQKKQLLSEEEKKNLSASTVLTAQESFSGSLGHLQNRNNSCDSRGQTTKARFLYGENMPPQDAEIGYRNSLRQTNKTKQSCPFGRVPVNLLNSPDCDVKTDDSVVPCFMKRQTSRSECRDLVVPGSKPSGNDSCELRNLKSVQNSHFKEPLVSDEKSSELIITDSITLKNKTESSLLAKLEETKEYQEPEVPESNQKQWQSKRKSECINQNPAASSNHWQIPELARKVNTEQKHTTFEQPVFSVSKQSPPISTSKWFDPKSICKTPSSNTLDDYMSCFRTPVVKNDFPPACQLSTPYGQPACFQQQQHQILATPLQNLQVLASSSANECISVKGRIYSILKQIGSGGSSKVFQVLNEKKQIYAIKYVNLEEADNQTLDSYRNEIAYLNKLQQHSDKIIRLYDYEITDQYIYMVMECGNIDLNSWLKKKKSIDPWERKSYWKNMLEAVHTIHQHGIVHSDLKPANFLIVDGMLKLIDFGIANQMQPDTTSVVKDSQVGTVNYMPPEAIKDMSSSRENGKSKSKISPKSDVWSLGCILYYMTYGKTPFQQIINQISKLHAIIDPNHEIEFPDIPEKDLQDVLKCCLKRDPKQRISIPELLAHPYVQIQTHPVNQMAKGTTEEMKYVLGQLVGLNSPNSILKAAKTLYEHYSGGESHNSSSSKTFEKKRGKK
Conditions: at 0.1 µM.

Test [15] concerns T6, Receptor-type tyrosine-protein kinase FLT3 (Homo sapiens), P36888 [D835Y].
T6 sequence (whole entry): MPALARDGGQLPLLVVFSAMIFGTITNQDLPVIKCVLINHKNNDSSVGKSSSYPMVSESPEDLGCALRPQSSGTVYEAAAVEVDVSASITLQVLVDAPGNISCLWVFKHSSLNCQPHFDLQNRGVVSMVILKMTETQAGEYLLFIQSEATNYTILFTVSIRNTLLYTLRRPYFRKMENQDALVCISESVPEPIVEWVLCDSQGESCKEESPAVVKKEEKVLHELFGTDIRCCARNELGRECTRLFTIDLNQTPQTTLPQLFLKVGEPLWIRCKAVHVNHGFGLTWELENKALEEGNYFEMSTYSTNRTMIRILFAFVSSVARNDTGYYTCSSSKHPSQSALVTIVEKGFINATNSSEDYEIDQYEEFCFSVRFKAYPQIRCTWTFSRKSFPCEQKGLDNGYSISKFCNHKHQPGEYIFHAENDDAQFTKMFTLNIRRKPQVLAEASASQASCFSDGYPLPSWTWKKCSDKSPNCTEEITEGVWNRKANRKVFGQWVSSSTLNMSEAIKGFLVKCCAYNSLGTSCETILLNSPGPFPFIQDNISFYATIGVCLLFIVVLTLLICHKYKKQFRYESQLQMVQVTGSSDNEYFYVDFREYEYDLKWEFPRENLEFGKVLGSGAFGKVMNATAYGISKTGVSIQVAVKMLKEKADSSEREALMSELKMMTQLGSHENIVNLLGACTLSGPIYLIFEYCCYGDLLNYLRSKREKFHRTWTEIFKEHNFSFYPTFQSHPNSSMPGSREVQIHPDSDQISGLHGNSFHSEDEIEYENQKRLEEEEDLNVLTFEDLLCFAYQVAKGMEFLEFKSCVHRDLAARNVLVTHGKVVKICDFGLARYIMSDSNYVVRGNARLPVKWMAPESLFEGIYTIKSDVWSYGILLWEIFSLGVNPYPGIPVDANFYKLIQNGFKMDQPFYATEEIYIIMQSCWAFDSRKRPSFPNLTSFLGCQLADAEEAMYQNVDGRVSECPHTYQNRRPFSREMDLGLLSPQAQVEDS
Conditions: at 1 µM.

Test [16] deals with Vascular endothelial growth factor receptor 3 (Homo sapiens) (UniProt P35916). Conditions: at 0.1 µM.
Sequence of Vascular endothelial growth factor receptor 3 (Homo sapiens) (P35916 whole entry): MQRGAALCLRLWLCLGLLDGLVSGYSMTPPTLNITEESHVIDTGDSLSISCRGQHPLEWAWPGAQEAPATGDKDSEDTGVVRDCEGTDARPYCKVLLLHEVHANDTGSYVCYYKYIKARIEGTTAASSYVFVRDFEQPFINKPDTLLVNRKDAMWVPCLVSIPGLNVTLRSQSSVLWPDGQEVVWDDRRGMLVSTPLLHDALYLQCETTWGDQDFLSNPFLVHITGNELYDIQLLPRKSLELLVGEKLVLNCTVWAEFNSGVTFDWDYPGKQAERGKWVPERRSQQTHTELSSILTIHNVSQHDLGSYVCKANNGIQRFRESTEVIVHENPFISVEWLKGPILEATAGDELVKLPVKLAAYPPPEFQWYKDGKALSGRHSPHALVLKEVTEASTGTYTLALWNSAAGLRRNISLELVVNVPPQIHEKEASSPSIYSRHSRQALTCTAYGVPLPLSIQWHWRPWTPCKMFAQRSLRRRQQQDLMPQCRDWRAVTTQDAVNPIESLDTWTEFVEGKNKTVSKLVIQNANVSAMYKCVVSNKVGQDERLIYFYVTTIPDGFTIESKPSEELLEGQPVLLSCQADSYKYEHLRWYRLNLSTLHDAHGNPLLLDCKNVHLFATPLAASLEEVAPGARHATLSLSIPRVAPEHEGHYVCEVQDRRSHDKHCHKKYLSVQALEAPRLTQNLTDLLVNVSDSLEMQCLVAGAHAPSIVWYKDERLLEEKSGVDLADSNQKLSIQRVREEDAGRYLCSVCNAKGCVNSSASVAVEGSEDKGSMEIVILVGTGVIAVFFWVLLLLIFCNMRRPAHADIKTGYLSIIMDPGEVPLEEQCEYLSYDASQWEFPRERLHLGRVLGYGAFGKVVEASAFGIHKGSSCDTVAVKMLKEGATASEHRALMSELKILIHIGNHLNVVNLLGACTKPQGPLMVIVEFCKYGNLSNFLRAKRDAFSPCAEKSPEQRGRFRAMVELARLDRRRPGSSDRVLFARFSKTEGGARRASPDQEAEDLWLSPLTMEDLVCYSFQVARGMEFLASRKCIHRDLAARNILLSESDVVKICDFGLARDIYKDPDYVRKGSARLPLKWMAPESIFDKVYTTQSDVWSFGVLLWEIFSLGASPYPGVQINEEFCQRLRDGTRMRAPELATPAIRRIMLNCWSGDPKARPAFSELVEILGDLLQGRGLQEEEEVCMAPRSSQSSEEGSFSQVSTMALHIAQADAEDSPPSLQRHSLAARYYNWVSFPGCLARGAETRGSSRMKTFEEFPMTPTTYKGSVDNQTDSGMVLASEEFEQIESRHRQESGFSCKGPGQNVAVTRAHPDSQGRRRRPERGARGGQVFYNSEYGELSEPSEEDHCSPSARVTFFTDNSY
For test [17] the target is unchanged. The following applies: at 1 µM.
For test [18], the target named is Macrophage colony-stimulating factor 1 receptor (Homo sapiens) (UniProt P07333). The following applies: at 0.1 µM.
Sequence of Macrophage colony-stimulating factor 1 receptor (Homo sapiens) (P07333 whole entry): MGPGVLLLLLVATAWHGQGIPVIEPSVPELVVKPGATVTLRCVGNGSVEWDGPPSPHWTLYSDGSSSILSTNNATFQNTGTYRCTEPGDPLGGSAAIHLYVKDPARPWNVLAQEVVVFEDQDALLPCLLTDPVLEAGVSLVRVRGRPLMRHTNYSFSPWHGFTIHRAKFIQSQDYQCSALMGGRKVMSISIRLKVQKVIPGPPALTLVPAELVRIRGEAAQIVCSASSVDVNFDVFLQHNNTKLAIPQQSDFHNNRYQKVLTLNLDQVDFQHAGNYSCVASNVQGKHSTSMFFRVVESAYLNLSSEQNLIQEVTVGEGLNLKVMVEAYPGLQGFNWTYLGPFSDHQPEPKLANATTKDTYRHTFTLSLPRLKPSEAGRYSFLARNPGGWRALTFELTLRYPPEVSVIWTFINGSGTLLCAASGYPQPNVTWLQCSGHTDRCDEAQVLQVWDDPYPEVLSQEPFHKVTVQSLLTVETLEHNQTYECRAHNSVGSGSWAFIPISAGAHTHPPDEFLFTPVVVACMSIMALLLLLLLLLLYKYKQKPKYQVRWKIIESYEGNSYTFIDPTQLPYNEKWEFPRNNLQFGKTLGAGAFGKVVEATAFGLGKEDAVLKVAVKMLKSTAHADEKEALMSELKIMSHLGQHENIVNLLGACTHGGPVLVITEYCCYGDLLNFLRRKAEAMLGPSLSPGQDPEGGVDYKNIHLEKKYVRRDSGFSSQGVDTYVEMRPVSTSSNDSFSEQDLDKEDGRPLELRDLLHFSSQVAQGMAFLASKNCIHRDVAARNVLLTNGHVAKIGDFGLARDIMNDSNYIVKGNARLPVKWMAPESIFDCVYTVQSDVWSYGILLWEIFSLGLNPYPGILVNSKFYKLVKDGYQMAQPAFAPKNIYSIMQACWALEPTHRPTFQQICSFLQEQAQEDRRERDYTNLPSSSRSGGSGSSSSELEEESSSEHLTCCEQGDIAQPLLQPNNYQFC
Test [19] has the same target. Conditions: at 1 µM.
The target in test [20] is Tyrosine-protein kinase Fyn (Homo sapiens) (UniProt P06241). The following applies: at 0.1 µM.
Sequence of Tyrosine-protein kinase Fyn (Homo sapiens) (P06241 2-537 limits assumed): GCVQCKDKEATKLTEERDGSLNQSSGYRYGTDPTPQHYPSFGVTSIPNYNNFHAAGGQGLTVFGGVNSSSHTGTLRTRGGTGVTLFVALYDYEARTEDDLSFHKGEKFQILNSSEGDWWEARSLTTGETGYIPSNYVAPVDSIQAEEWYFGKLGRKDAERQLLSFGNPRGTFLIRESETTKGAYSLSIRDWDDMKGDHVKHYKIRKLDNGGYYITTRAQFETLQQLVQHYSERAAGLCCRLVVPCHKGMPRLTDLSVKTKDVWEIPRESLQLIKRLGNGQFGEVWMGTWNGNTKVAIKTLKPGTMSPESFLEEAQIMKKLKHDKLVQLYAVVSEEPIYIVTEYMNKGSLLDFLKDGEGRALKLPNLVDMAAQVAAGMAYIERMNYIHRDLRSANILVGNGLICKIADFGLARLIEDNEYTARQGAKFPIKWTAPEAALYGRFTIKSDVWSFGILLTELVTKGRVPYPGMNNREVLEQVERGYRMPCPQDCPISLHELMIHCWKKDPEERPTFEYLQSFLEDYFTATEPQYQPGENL

Sequence of Serine/threonine-protein kinase Nek7 (Homo sapiens) (Q8TDX7 whole entry, looked up): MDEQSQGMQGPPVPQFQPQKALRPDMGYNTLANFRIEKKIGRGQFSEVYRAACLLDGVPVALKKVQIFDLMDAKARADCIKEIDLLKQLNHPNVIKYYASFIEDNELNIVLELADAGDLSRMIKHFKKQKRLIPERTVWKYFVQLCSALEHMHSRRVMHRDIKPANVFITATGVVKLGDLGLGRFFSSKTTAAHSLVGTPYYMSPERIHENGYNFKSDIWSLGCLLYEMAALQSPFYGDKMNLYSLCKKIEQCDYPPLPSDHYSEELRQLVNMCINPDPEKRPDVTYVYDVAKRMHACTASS
Sequence of Serine/threonine-protein kinase PLK1 (Homo sapiens) (P53350 whole entry): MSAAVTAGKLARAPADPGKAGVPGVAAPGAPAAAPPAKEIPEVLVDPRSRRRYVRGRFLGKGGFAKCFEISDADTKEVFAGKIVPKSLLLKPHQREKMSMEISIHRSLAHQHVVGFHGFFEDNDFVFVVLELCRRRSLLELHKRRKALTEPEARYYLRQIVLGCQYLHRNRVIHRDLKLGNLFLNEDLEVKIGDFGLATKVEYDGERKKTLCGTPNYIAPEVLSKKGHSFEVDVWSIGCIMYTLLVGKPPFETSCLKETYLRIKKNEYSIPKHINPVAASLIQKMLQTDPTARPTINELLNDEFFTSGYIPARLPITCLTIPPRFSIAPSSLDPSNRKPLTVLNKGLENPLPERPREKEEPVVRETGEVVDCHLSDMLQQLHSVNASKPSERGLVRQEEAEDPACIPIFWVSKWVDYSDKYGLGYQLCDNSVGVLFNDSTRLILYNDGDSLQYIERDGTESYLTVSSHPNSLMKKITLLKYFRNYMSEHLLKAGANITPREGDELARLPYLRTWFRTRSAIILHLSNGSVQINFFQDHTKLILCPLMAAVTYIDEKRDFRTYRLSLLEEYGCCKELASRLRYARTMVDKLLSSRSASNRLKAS

Turning to `CNC(=O)c1ncccc1Nc1nc(Nc2cc3c(cc2OC)CCCN3C(=O)CN(C)C)nc2[nH]ccc12`, the inhibition in test [1] turned out to be 10.1%; in test [2], 0.87%; in [3], 2.58%; in test [4], 4.37%; in test [5] it was 3.89%; in test [6], 2.87%. Moreover, the inhibition in [7] is -0.46%; in test [8], 3.53%; in test [9], 7.42%; in [10], 5.86%; in test [11], 8.8%; in test [12], 79.8%. In addition, the inhibition was found to be 92.8% in [13]; 12.8% in test [14]; 2.75% in test [15]; 2.84% in [16]; 2.27% in test [17]; 7.05% in test [18]. For the same molecule, the figures for the inhibition in test [19] and in [20] were 3.9% and 1.75%, respectively.
